Measurements from the supplement of paper PMC7156485.
Where “and” joins values, the source holds several entries; their conditions need not be identical. Identical values can stand only once. Unmarked numbers belong to inactive results.

Test system: TDF
Test: H1.0 immunofluorescence intensity relative to DMSO (% of DMSO); higher = stronger H1.0 induction, active = 120 or more
Conditions: concentration: 10 µM; 24 h
In short: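 Cells were seeded at 800 per well in 384-well plates with RPMI containing 10% FBS; both HCC1569 and TDF lines were used. Compounds were added at 10 µM for 24 h at 37 °C, in triplicate, before fixation in 3.7% formaldehyde and staining with a rabbit anti-H1.0 antibody, an AlexaFluor 647 secondary and DAPI. H1.0 nuclear intensity or cell number is reported as percent of the plate control using the median of replicates, and HCC1569 values were smoothed for positional effects.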
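Also: TDF is a line of transformed human dermal fibroblasts of mesenchymal origin.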

| Structure (SMILES) | H1.0 immunofluorescence intensity |
| --- | --- |
| Cl.Clc1cc(I)cc(Cl)c1NC1=NCCN1 [p-Iodoclonidine hydrochloride] | 94.9 |
| CC(C)C1(NC(=O)C2CC3c4cccc5[nH]cc(c45)CC3N(C)C2)OC2(O)C3CCCN3C(=O)C(Cc3ccccc3)N2C1=O.CS(=O)(=O)O (stereo not drawn) [Dihydroergocristine mesylate] | 91.4 |
| CNC(=O)Oc1ccc2c(c1)C1(C)CCN(C)C1N2C (single isomer, unassigned; (-)) [(-)-Physostigmine] | 96.7 |
| NC(=O)CN1CC(O)CC1=O (stereo not drawn) [Oxiracetam] | 89.7 |
| CC(C)C1(NC(=O)C2C=C3c4cccc5[nH]cc(c45)CC3N(C)C2)OC2(O)C3CCCN3C(=O)C(Cc3ccccc3)N2C1=O (stereo not drawn) [Ergocristine] | 92.8 |
| CCC(C(N)=O)N1CCCC1=O (stereo not drawn) [Levetiracetam] | 95.2 |
| C=CCN1CCC23c4c5ccc(O)c4OC2C(=NN=C2CCC4(O)C6Cc7ccc(O)c8c7C4(CCN6CC=C)C2O8)CCC3(O)C1C5 (stereo not drawn) [Naloxonazine] | 105 |
| Br.C#CCOC(=O)C1=CCCN(C)C1 [Arecaidine propargyl ester hydrobromide] | 93.1 |
| CS(=O)(=O)O.Oc1ccc2c3c1OC1c4oc5ccccc5c4CC4(O)C(C2)N(CC2CC2)CCC314 (stereo not drawn) [Naltriben methanesulfonate] | 92.4 |
| COC1=CC2C3Cc4ccc(OC)c(O)c4C2(CCN3C)CC1=O (stereo not drawn) [Sinomenine] | 94.1 |
| CC1OC(=O)C2CC3CCCCC3C(C=CC3CCCC(C)N3C)C12 (single isomer, unassigned; (+)) [(+)-Himbacine] | 91 |
| O=C1NC(=O)c2c1c1c3ccccc3n3c1c1c2c2ccccc2n1C1CCC3O1 | 105 and 100 |
| Cl.NCCc1ccc(O)cc1 [4-Hydroxyphenethylamine hydrochloride] | 96.7 |
| CCCn1c(=O)c2[nH]c(C3CCCC3)nc2n(CCCOC(=O)c2ccc(S(=O)(=O)F)cc2)c1=O | 90.1 |
| C[N+]1(C)C2CCC1CC(OC(=O)c1c[nH]c3ccccc13)C2.[I-] (stereo not drawn) [3-Tropanylindole-3-carboxylate methiodide] | 95.5 |
| CCCCCN(C)CCC(O)(P(=O)([O-])O)P(=O)(O)O.[Na+] | 89.4 |
| CCOC(=O)c1ncn2c1C1CCCN1C(=O)c1cc(OC)ccc1-2 (stereo not drawn) | 88.2 |
| CCN1CC2(COC)CCC(O)C34C5CC6C(OC)CC(O)(C(CC23)C14)C5C6OC(C)=O (stereo not drawn) [Condelphine] | 98.6 |
